From PubChem BioAssay
This is one part of a sample in which hits are shown more often than they occur.
RE007 growth inh: less growth of the S. pombe RE007 Vpr strain. hit rate 0.21% among 360,000. Potency, µM (top dose mostly 92.2 µM), most hits filed as inhibitors. S. pombe RE007 Vpr strain, BacTiter-Glo ATP luminescence, 24 h; active = well fitted falling curve with a large enough effect; inconclusive = small, poorly fitted or top-dose-only effect; inactive = no such curve, though single readings can be large or run the other way; also: nearly all actives have a fitted effect of over 50% in size
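Fission yeast RE007 carrying one integrated HIV-1 vpr copy, seeded at OD 0.01 in PMG+AL medium with 23 nL pinned compound. Grown 24 h at 30 degrees; viability read by BacTiter-Glo luminescence after 5 min.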
LmPK inh: inhibitors of Leishmania mexicana pyruvate kinase; AID 1721; hit rate 0.37% among 290,000; Q27686; purified LmPK, Kinase-Glo ATP luminescence, 1 h; Potency, µM (series often up to 57.5 µM), actives largely listed as inhibitors
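ATP generated from ADP (0.1 mM) and PEP (0.5 mM) by 0.1 nM LmPK over 1 h at room temperature (pH 7.2 imidazole buffer) was detected by coupled luciferase luminescence. Values were normalized to uninhibited and no-enzyme wells.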
Tb PYK inh: blocks Trypanosoma brucei pyruvate kinase | Q57TT1 | TbPYK enzyme, Kinase-Glo Plus ATP luminescence, 45 min | Potency, µM (highest dose often 76.8 µM), actives largely listed as inhibitors | hit rate 0.12% among 410,000; also: nearly all actives have a fitted effect of over 50% in size
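T. brucei PYK with substrate was exposed to pin-transferred compounds across a concentration series, then started with 130 uM ADP (final). After 45 min at room temperature, Kinase-Glo Plus luminescence was read, normalized and curve-fitted.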
Shiga inhibitor: Shiga toxin inhibition; inhibition, % at 38.7 µM; AID 2315; Vero cells, Shiga toxin protein synthesis inhibition reporter; hit rate 9.2% among 290,000; in the data active = inhibition mostly above about 28%, no sharp cut-off; inactive = mostly below about 43%
Cycloheximide cs: affects cycloheximide protein synthesis inhibition readout, counter-screen. cell reporter, cycloheximide protein synthesis inhibition counterscreen. max response, %. hit rate 12% among 300,000; in the data active = max response mostly above about 13%, no sharp cut-off; inactive = mostly below about 14%; also: read at 38.3 µM for the half of the compounds with a filed dose
FBPA Giardia inh: inhibitors of Giardia lamblia fructose-1,6-bisphosphate aldolase; AID 2451; Potency, µM (doses to about 59.6 µM), usual class: inhibitors; purified Giardia FBPA; hit rate 0.71% among 290,000; also: nearly all actives have a fitted effect of over 55% in size
Target sequence (A8B2U2 whole entry, looked up): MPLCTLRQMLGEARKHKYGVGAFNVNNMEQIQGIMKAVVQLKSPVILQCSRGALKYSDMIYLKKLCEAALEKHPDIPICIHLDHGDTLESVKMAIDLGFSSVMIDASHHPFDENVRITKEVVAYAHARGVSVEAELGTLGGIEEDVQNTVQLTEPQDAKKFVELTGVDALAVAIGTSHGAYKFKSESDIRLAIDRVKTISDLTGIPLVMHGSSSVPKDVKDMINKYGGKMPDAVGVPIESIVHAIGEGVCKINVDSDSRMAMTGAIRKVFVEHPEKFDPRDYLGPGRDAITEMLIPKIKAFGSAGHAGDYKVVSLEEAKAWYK
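40 nM FBPA preincubated 10 min at RT with compound (up to 57.5 uM final), then substrate plus GAPDH/TPI/NAD/arsenate coupling and diaphorase/resazurin added. Fluorescence read after 20 min at RT, 525/598 nm.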
Each line names hits and unclear results; the compound was inactive in the other large screens. Unless noted, calls follow the shape of the dose curve; as a rule, active = well fitted curve in the direction sought with a large enough effect; inconclusive = small, poorly fitted or top-dose-only effect, or another doubt; inactive = no such curve, though single readings can be large; an effect the other way counts as inactive or inconclusive.

CCC(=O)Nc1ccc(S(=O)(=O)NCc2ccco2)cc1	none
CCc1nn(C(CC)C(=O)NCc2ccc(OC)c(OC)c2)c(=O)c2cc3oc(C)cc3n12 (centres undefined)	none (no result: RE007 growth inh, LmPK inh, Shiga inhibitor, Cycloheximide cs, FBPA Giardia inh)
Cc1ccc(C(=O)N(Cc2ccco2)Cc2sccc2C)cc1	none (no result: RE007 growth inh, LmPK inh, Shiga inhibitor, Cycloheximide cs, FBPA Giardia inh)
Fc1ccc(-c2nnc(Cc3ccc(Cl)cc3)o2)cc1	Shiga inhibitor 59, Cycloheximide cs 36
COc1ccc(N=C2SC(CC(=O)Nc3ccccc3)C(=O)N2Cc2ccco2)cc1 (centres undefined)	Shiga inhibitor 39.4
Cc1nc(C(=O)N/N=C/c2[nH]ncc2Br)cs1	Cycloheximide cs 35
CN(C)/C=N/C(=S)Nc1cc(Cl)cc(Cl)c1	none
COc1ccc(C(=O)OCCOc2ccccc2C(C)=O)c(O)c1	Cycloheximide cs 13
CC1CCN(C(=O)COC(=O)Cc2ccc(Br)cc2)CC1	Cycloheximide cs 35
O=C(CCc1ccccc1)Nc1cc(Cl)ccc1O	none
Cc1ccccc1CNC(=O)CCc1ccccc1	Cycloheximide cs 18
O=C(O)CCc1nc(-c2ccccc2)no1	none
c1ccc(C2=Nc3cccnc3C(c3ccccc3)=NN2)cc1	Shiga inhibitor 92, Cycloheximide cs 34
Cc1ccccc1N(C(=O)c1ccccn1)C(C(=O)NCc1ccccc1)c1ccncc1 (centres undefined)	none
O=C(Nc1cccc(-c2cn3ccccc3n2)c1)c1cnccn1	none
S=C(Nc1cccc2ccccc12)Nc1cccc2ccccc12	none (no result: LmPK inh, Shiga inhibitor, Cycloheximide cs, FBPA Giardia inh)
Cc1cc(=O)oc2cc(NC(=O)c3ccc(OC(F)F)cc3)ccc12	Shiga inhibitor 43, Cycloheximide cs 21
COc1cccc(CNn2cnnc2)c1O	none
COc1ccc(Cn2cc(C(=O)c3ccc(C)c(C)c3)c(=O)c3ccccc32)cc1	none (no result: RE007 growth inh, LmPK inh, Shiga inhibitor, Cycloheximide cs, FBPA Giardia inh)
Cc1cc(-c2ccc(C)c(S(=O)(=O)NCCc3ccco3)c2)on1	none (no result: FBPA Giardia inh)
O=C(/C=C/c1ccccc1)NCCc1nc2ccccc2[nH]1	none
CC(C)(C)C(=O)COC(=O)c1ccccc1O	none
Cc1cc(C)cc(OCC(=O)NCC2(N(C)C)CCCCC2)c1	none (no result: RE007 growth inh, LmPK inh, Shiga inhibitor, Cycloheximide cs, FBPA Giardia inh)
O=S(=O)(NCc1cn2ccsc2n1)c1cccs1	Cycloheximide cs 23
CN(C)/C=C/c1onc(-c2ccccc2Cl)c1C#N	Shiga inhibitor 69, Cycloheximide cs 42
Cc1ccc(C(=O)COc2cc(C)nc3nncn23)cc1	none
O=C(NCCN1CCOCC1)c1cccc(NS(=O)(=O)c2ccc(Br)cc2)c1	none (no result: LmPK inh, Shiga inhibitor, Cycloheximide cs, FBPA Giardia inh)
CSc1ccccc1NC(=O)C1=CC(c2cccs2)=NS(=O)(=O)N1C	Shiga inhibitor 15
O=C(Cc1ccccc1)Nc1ccc(NC(=O)Cc2ccccc2)c(Cl)c1	none
CCOc1ccccc1C(=O)Oc1ccc2ccc(=O)oc2c1	none
COc1ccc(C(=O)Nc2ncc3c(n2)CC(C)CC3=O)cc1 (centres undefined)	Cycloheximide cs 19
CCN(CCO)C1CC(=O)N(c2ccccc2C)C1=O (centres undefined)	RE007 growth inh 22µM
O=C(NCCS(=O)(=O)c1ccc(Br)cc1)c1ccc(Cl)cc1Cl	none
Cc1cc(C(=O)Nc2cccc(C(=O)O)c2)c(C)o1	none
CCOC(=O)c1cc2c(=O)n3ccccc3nc2n(Cc2ccco2)c1=NC(=O)c1c(F)cccc1Cl	none (no result: RE007 growth inh, LmPK inh, Shiga inhibitor, Cycloheximide cs, FBPA Giardia inh)
CN1CCN(C(=O)COCc2cc(-c3ccc4c(c3)OCO4)on2)CC1	Shiga inhibitor 23, Cycloheximide cs 18
O=C(NCC1(c2ccccc2)CCCC1)C(=O)Nc1cccc(Br)c1	none (no result: RE007 growth inh, LmPK inh, Shiga inhibitor, Cycloheximide cs, FBPA Giardia inh)
CCC[C@@H]1C[C@@]1(CCC)C(NC(=O)c1ccccc1)c1cccc(Cl)c1 (some centres undefined)	none (no result: RE007 growth inh, LmPK inh, Tb PYK inh, Shiga inhibitor, Cycloheximide cs)
Cc1ccsc1/C=N/NC(=O)C(O)c1ccccc1 (centres undefined)	Cycloheximide cs 9.6
Cn1ccnc1SCc1cc(=O)[nH]c2ccccc12	Cycloheximide cs 17, FBPA Giardia inh inconclusive
Cc1oc2c(c(C)cc3oc(=O)c(CC(=O)NCCc4ccccc4)c(C)c32)c1C	none (no result: RE007 growth inh, LmPK inh, Shiga inhibitor, Cycloheximide cs, FBPA Giardia inh)
S=C(Nc1cccc2ccccc12)NC1CCCCC1	Shiga inhibitor 51, Cycloheximide cs 40, FBPA Giardia inh inconclusive
COc1ccc(NC(=O)CN2C(=O)COc3ccc(S(=O)(=O)Nc4ccccc4)cc32)cc1	none (no result: RE007 growth inh, LmPK inh, Shiga inhibitor, Cycloheximide cs, FBPA Giardia inh)
Cc1nc2cc(NCc3ccc(Cl)cc3)ccc2n1C	Shiga inhibitor 71, Cycloheximide cs 30
Fc1ccc(-c2nnc(CSc3nnc(-c4cccs4)o3)o2)cc1	none
CC(C)(C)OC(=O)NCCc1nnc(S(=O)(=O)Cc2ccc(Cl)cc2Cl)o1	Cycloheximide cs 19
COc1ccc(Cn2c(C(=O)O)c(CNCCc3ccccc3Cl)c3ccc(C)cc32)cc1	none (no result: RE007 growth inh, LmPK inh, Shiga inhibitor, Cycloheximide cs, FBPA Giardia inh)
CC(C(=O)O)c1ccc(N2Cc3ccccc3C2=O)cc1 (centres undefined)	LmPK inh inconclusive, Shiga inhibitor 72
O=C(Cn1cnc2c(oc3ccccc32)c1=O)N1CCCC1	Shiga inhibitor 64.2, Cycloheximide cs 31.6
CN(C)c1ccc2nc3ccc(=O)cc-3sc2c1	RE007 growth inh 45µM, Tb PYK inh inconclusive (no result: LmPK inh, Shiga inhibitor, Cycloheximide cs, FBPA Giardia inh)
COc1ccc(CNC(=O)C2CC(c3ccc(OC)cc3)=NO2)cc1 (centres undefined)	none
COc1ccc2oc(=O)c(C(=O)NC3CCCCCC3)cc2c1	Cycloheximide cs 22.8 (no result: Shiga inhibitor)
